# Measured values taken from PubChem BioAssay (Tox21).
# Records with an inconclusive call do not appear. Where a call stands in place of a potency, no number is given. Unmarked numbers belong to inactive results. Calls of active or inactive are those of the source. The call rests on the fitted dose curve; in most records, active means well fitted cell-killing curve with a large enough effect in the repeat runs; inconclusive means weak or mixed curves, or effect the other way; inactive means flat fitted curve, though single readings scatter.
# Columns and labels:
# [1] = cAMP Responsive Elements (CRE) small molecule antagonists, cell-based qHTS assay: qHTS cell viability counter screen (AID 2060913); settings: CRE-bla HEK293T viability, CellTiter-Glo luminescence, 5 h; series mostly up to 92.4 µM; further: nearly all actives have a fitted effect of over 40% in size
# Summary of the method: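 Cytotoxicity read in the same wells as the CRE-bla HEK293T antagonist assay: after 3 h compound with 0.25 uM NKH477 final and 2 h beta-lactamase substrate, CellTiter-Glo luminescence measured.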
# [2] = cAMP Responsive Elements (CRE) small molecule agonists, cell-based qHTS assay: qHTS cell viability counter screen (AID 2060914); settings: CRE-bla HEK293T viability, CellTiter-Glo luminescence, 5 h; series mostly up to 92.4 µM;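 further: viability read after 3 h of compound exposure; nearly all actives have a fitted effect of over 50% in size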
# Summary of the method: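 HEK 293T CRE-bla; DMEM + 10% dialyzed FBS, 25 mM HEPES; 18 h pre-incubation; compound 3 h, 37 °C/5% CO2; CellTiter-Glo added after reporter read; luminescence after 30 min RT.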
# Potency means the concentration at half of the fitted maximal effect.
Structure (SMILES),Potency [1],Potency [2],"viability change, negative = cytotoxic [1]","activity change, negative = cytotoxicity [2]"
CC(=O)CCC(C)C,inactive,inactive,–,–
CC(C)OC(=O)C(O)(CC(=O)O)CC(=O)O,inactive,inactive,–,–
C=CCSSCCC,inactive,inactive,–,–
CCOc1ccc(NC(N)=O)cc1,inactive,inactive,–,–
CO[Si](C)(OC)c1ccccc1,inactive,inactive,–,–
Oc1ccccc1,inactive,inactive,–,–
CCn1c2ccccc2c2ccccc21,inactive,inactive,–,–
NC(N)=NC(=O)c1nc(Cl)c(N)nc1N,inactive,inactive,–,–
CCOC(=O)C(C)C(C)=O (configuration not stated),inactive,inactive,–,–
CC(=O)OC(C)=O,inactive,inactive,–,–
Cc1ccc(CCn2c3c(c4cc(Cl)ccc42)CN(C)CC3)cn1,inactive,inactive,–,–
CCCCCCCCCCCC,inactive,inactive,–,–
O=C(OCC(O)CO)c1ccccc1Nc1ccnc2c(C(F)(F)F)cccc12 (configuration not stated),inactive,inactive,–,–
CCCc1ncc(C[n+]2ccccc2C)c(N)n1,inactive,inactive,–,–
O=C(Cl)c1c(Cl)c(Cl)c(C(=O)Cl)c(Cl)c1Cl,inactive,inactive,–,–
CCOC(=O)C1CC(=O)C(=C(O)C2CC2)C(=O)C1 (configuration not stated),inactive,inactive,–,–
CCCCCCCCCC=O,inactive,inactive,–,–
C[C@H]1C[C@H]2[C@@H]3CCC4=CC(=O)C=C[C@]4(C)[C@@]3(Cl)[C@@H](O)C[C@]2(C)[C@@]1(O)C(=O)CO,inactive,inactive,–,–
Cc1c(C)c([N+](=O)[O-])c(C(C)(C)C)c([N+](=O)[O-])c1C,inactive,inactive,–,–
CCCCCCCCCCCCN(CCO)CCO,60.9 µM (active),60.9 µM (active),–,–
CC(=O)CC(=O)N(C)C,inactive,inactive,–,–
CCC(=O)/C=C/C1C(C)=CCCC1(C)C (configuration not stated),inactive,inactive,–,–
O=C(C(=O)c1ccccc1)c1ccccc1,inactive,inactive,–,–
CC[N+](CC)(CCNC(=O)C(=O)NCC[N+](CC)(CC)Cc1ccccc1Cl)Cc1ccccc1Cl,inactive,inactive,–,–
CC(C)c1ccc2cc(C(C)C)ccc2c1,inactive,inactive,–,–
CCCCCCOC(=O)c1ccccc1O,inactive,inactive,–,–

Structure (SMILES),Potency [1],Potency [2],"viability change, negative = cytotoxic [1]","activity change, negative = cytotoxicity [2]"
ON=C1CCCC1,inactive,inactive,–,–
CC(C)(O)c1ccc(CNC(=O)c2cccnc2Oc2ccc3nonc3c2)cc1,inactive,inactive,–,–
c1ccc(-c2ccccc2-c2ccccc2)cc1,inactive,inactive,–,–
CN1C(=O)N(c2ccccc2Br)Cc2cnc(Nc3ccc4c(c3)OCC(CO)O4)nc21 (configuration not stated),inactive,inactive,–,–
O=C1Nc2cc(Cl)ccc2Oc2ccccc21,inactive,inactive,–,–
C=CCOc1c(Br)cc(Br)cc1Br,inactive,inactive,–,–
O=C1NC(=O)C(c2ccccc2)(c2ccccc2)N1,inactive,inactive,–,–
Cc1ccc(C(C)(C)C)c(O)c1,inactive,inactive,–,–
CC1CCc2c(N3CCC(O)CC3)c(F)cc3c(=O)c(C(=O)O)cn1c23 (configuration not stated),inactive,inactive,–,–
CN(C)CCOC(C)(c1ccccc1)c1ccccn1 (configuration not stated),inactive,inactive,–,–
Nc1cc(N)cc(C(=O)O)c1,inactive,inactive,–,–
O=Cc1ccc([N+](=O)[O-])cc1,inactive,inactive,–,–
CC1=NN(c2ccc(S(=O)(=O)O)cc2)C(=O)C1,inactive,inactive,–,–
CN(C)C(=O)NC1(c2ccccc2)CCN(CC[C@@]2(c3ccc(F)c(F)c3)CN(C(=O)c3ccccc3)CCO2)CC1,inactive,inactive,–,–
CCC(C)(CN(C)C)OC(=O)c1ccccc1 (configuration not stated),inactive,inactive,–,–
C[C@@H]1C[C@H]2O[C@@]3(O[C@@H]2C(C)(C)O)[C@H](O)[C@@]2(C)[C@@H]4CC[C@H]5C(C)(C)[C@@H](O[C@@H]6OC[C@@H](O)[C@H](O)[C@H]6O)CC[C@@]56C[C@@]46CC[C@]2(C)[C@@H]13,inactive,inactive,–,–
CCN(CC)CCNC(=O)c1c(C)[nH]c(/C=C2\C(=O)Nc3ccc(F)cc32)c1C,inactive,inactive,–,–
CC1=C(CC(=O)O)c2cc(F)ccc2/C1=C\c1ccc(S(C)=O)cc1 (configuration not stated),inactive,inactive,–,–
Cc1ccccc1S(=O)(=O)O,inactive,inactive,–,–
NS(=O)(=O)c1cc2c(cc1C(F)(F)F)NCNS2(=O)=O,inactive,inactive,–,–
c1ccc2sc(SSc3nc4ccccc4s3)nc2c1,–,–,2.3% [at 18.9 µM],-2.25% [at 18.9 µM]
c1cnc2c(c1)ccc1cccnc12,inactive,inactive,–,–
CC(=O)CC(C)(C)O,inactive,inactive,–,–
CCC(=O)O,inactive,inactive,–,–
CC(C)(C)C(=O)OCOP(=O)(COCCn1cnc2c(N)ncnc21)OCOC(=O)C(C)(C)C,inactive,inactive,–,–
